Assay [1] has as its target Estrogen receptor beta (Homo sapiens) (UniProt Q92731). The experiment in a line: qHTS assay to identify small molecule agonists of the estrogen receptor beta (ER-beta) signaling pathway (AID 1259377; active = well fitted activation curve with a large enough effect in the signal ratio in the repeat runs, not every such curve was filed as active; the % refers to the signal ratio). The gist of the method:
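Measured by fluorescence intensity from a B/G FRET beta-lactamase substrate (2 h, room temperature) in ER-beta-UAS-bla HEK293T cells treated with DMSO-dissolved compounds for 16 hr at 37C and 5% CO2.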
Background: qHTS replaces the single test concentration by a dilution series.

The target is the same in assay [2]. Description: qHTS assay to identify small molecule antagonists of the estrogen receptor beta (ER-beta) signaling pathway (AID 1259378; active = well fitted inhibition curve with a large enough effect in the signal ratio in the repeat runs, not every such curve was filed as active; the % refers to the signal ratio; also: potency is read from the fitted curve at half-maximal effect). The gist of the method: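 ER-beta-UAS-bla HEK293T (GripTite) cells in 2% charcoal-stripped FBS medium were preincubated 6 hr at 37C, dosed with compound, then stimulated with 1 nM E2 (final) for 16 hr; beta-lactamase reporter read by B/G FRET fluorescence after 2 hr substrate loading.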

Assay [3] has as its target Estrogen receptor (Homo sapiens) (UniProt P03372). The experiment in a line: qHTS assay to identify small molecule agonists of the estrogen receptor alpha (ER-alpha) signaling pathway in the presence of an antagonist (AID 1259383; calls by dose curve; also: top concentration of the series differs between compounds; nearly all actives have a fitted effect of over 15% in size). The gist of the method:
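VM7Luc4E2, endog. ER-alpha + 4×ERE-luc; charcoal-stripped FBS, phenol red-free, 5 d; 24hr plating; +10.0nM ICI-182,780 (final); cpds 15 conc, 22hr, 37C/5% CO2; ONE-Glo luminescence.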

A short description of assay [4]: qHTS assay to identify small molecule agonists or antagonists of the thyroid stimulating hormone receptor (TSHR) signaling pathway - wild type cell line counter screen (AID 1259384; calls by dose curve). The essentials: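 Wild-type HEK293 cells were plated 18 h at 37 C/5% CO2, pin-dosed with compound plus Ro20-1724 medium, held 30 min at room temperature, then given cAMP-d2 and anti-cAMP-cryptate; fluorescence was read after 1 h. Fifteen concentrations, triplicate.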

For assay [5], the target named is Thyrotropin receptor (Homo sapiens) (UniProt P16473). Description: qHTS assay to identify small molecule antagonists of the thyroid stimulating hormone receptor (TSHR) signaling pathway (AID 1259385; calls by dose curve; also: nearly all actives have a fitted effect of over 20% in size). The gist of the method: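 TSHR-HEK293 cells were plated and held 18 h at 37C/5% CO2, then given compound plus Ro20-1724 and stimulated with TSH at 1.5 ng/mL final. After 30 min at room temperature, cAMP was detected with cAMP-d2/anti-cAMP-cryptate (1 h) by fluorescence.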

Assay [6] is described as follows: qHTS assay to identify small molecule agonists of the estrogen receptor alpha (ER-alpha) signaling pathway in the presence of an antagonist - cell viability counter screen (AID 1259386).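 Also: cells exposed to compounds for 22 h at 37 °C before the viability read; nearly all actives have a fitted effect of over 30% in size.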 Also: potency is read from the fitted curve at half-maximal effect. The essentials:
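VM7Luc4E2, stripped-serum pre-culture 5 d; 24hr plating; +ICI-182,780 10.0nM final; cpds 15 conc, 22hr, 37C/5% CO2; CellTiter-Fluor added at 21hr, fluorescence 1hr later.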

Assay [7] has as its target Progesterone receptor (Homo sapiens) (UniProt P06401). Description: qHTS assay to identify small molecule agonists of the progesterone receptor (PR) signaling pathway (AID 1346784; calls by dose curve; also: nearly all actives have a fitted effect of over 30% in size). The essentials: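 The screen uses PR-UAS-bla HEK 293T cells in charcoal-stripped serum (2%). Compounds are applied for 16 hr at 37C after a 6 hr pre-incubation, and reporter activity is detected with a FRET beta-lactamase substrate after 2 hr at room temperature.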

The nature of assay [8]: qHTS assay to identify small molecule antagonists of the progesterone receptor (PR) signaling pathway - cell viability counter screen (AID 1346798). Also: nearly all actives have a fitted effect of over 50% in size. Also: potency is read from the fitted curve at half-maximal effect. The gist of the method:
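Viability was determined by ATP-based luminescence (CellTiter-Glo) in PR-UAS-bla HEK293T cells cultured in 2% charcoal-stripped serum and incubated 16 hr with compounds under R5020 stimulation.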

Assay [9] can be described thus: qHTS assay to identify small molecule antagonists of the TGF-beta/Smad signaling pathway - cell viability counter screen (AID 1346824). Also: nearly all actives have a fitted effect of over 50% in size. Also: potency is read from the fitted curve at half-maximal effect. The essentials:
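SBE-bla HEK 293T cells were plated overnight at 37 C, then given compounds in DMSO plus TGF-beta1 (added as 0.25 ng/mL solution) for 5 hr. After the bla read, CellTiter-Glo was added to the same wells and luminescence read after 30 min at room temperature.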

Assay [10] is described as follows: qHTS assay to identify small molecule agonists of the TGF-beta/Smad signaling pathway - cell viability counter screen (AID 1346829). Also: nearly all actives have a fitted effect of over 45% in size. Also: potency is read from the fitted curve at half-maximal effect. The essentials:
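SBE-bla HEK 293T cells plated overnight, compound exposure 5 hr at 37 C. Viability read in the same wells by CellTiter-Glo luminescence after 30 min at room temperature, following the beta-lactamase read.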

Assay [11] is described as follows: qHTS assay to identify small molecule agonists of the TGF-beta/Smad signaling pathway (AID 1346859; active = well fitted activation curve with a large enough effect in the signal ratio in the repeat runs, not every such curve was filed as active; the % refers to the signal ratio; also: series mostly up to about 77 µM). The essentials:
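Dual-wavelength fluorescence (460/530 nm emission) quantified beta-lactamase expression under the Smad binding element in HEK 293T cells following 5 hr compound treatment at 37 C.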

The target in assay [12] is Thyrotropin-releasing hormone receptor (Homo sapiens) (UniProt P34981). Description: qHTS assay to identify small molecule antagonists of the thyrotropin-releasing hormone receptor (TRHR) signaling pathway (AID 1346877; active = well fitted inhibition curve with a large enough effect in the repeat runs, not every such curve was filed as active; also: series mostly up to about 51 µM). The essentials:
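Intracellular calcium fluorescence, read kinetically every second over 3 min, reports TRH-evoked signalling in HEK293 cells carrying TRHR. Test compounds were added 5 min ahead of a 1 nM TRH challenge.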

Assay [13] has the same target. The experiment in a line: qHTS assay to identify small molecule agonists of the thyrotropin-releasing hormone receptor (TRHR) signaling pathway (AID 1346891; calls by dose curve;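 also: HEK293 cells expressing TRHR with calcium dye readout; series mostly up to about 58 µM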). The gist of the method: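 Kinetic fluorescence (3 min, 1 s intervals) reported intracellular calcium after compound transfer onto TRHR-Hek293 cells pre-loaded with dye for 2 h at 37 °C.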
Assay [14] is described as follows: Human pregnane X receptor (PXR) small molecule agonists, qHTS cell viability counter screen (AID 1346977). Also: nearly all actives have a fitted effect of over 50% in size. Also: potency is read from the fitted curve at half-maximal effect. The gist of the method: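 HepG2 cells stably carrying the PXR-Luc reporter are cultured with 5% charcoal-stripped FBS and treated with compounds for 24hr. CellTiter-Fluor is added at 23hr and fluorescence is read after 1hr.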
Assay [15] is described as follows: qHTS assay to identify small molecule agonists of the androgen receptor (AR) signaling pathway in the presence of an antagonist - cell viability counter screen (AID 1259379). Also: nearly all actives have a fitted effect of over 25% in size. Also: potency is read from the fitted curve at half-maximal effect. The essentials: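 Cells: MDA-kb2 (MMTV-luc, AR and GR elements), 3,000/well, 5 hr settle. Added: nilutamide 3.0uM final, then compounds (15 conc.). Incubation: 16 hr, 37C, no CO2. Read-out: CellTiter-Fluor, 1 hr, fluorescence.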

A short description of assay [16]: qHTS assay to identify small molecule agonists of the estrogen receptor beta (ER-beta) signaling pathway - cell viability counter screen (AID 1259380). Also: nearly all actives have a fitted effect of over 30% in size. Also: potency is read from the fitted curve at half-maximal effect. The essentials:
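HEK293T ER-beta-UAS-bla; 2% CS-FBS; 6 hr pre-plate, 16 hr cpd at 37C/5% CO2; LiveBLAzer read first, then CellTiter-Glo 30 min RT, luminescence.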

In assay [17] the target is Androgen receptor (Homo sapiens) (UniProt P10275). Description: qHTS assay to identify small molecule agonists of the androgen receptor (AR) signaling pathway in the presence of an antagonist (AID 1259381; calls by dose curve; also: nearly all actives have a fitted effect of over 15% in size). The gist of the method:
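MDA-kb2 cells, 3,000/well, rested 5hr at 37C/0% CO2 → nilutamide 3.0uM final or buffer → compounds, 15 conc. → 16hr at 37C → ONE-Glo, 30min RT → luminescence.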

A short description of assay [18]: qHTS assay to identify small molecule antagonists of the estrogen receptor beta (ER-beta) signaling pathway - cell viability counter screen (AID 1259382). Also: nearly all actives have a fitted effect of over 55% in size. Also: potency is read from the fitted curve at half-maximal effect. The gist of the method: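 Cells: ER-beta-UAS-bla HEK293T, 2,000/well, 2% CS-FBS, 6 hr settle. Cpd + E2 (1nM final), 16 hr, 37C/5% CO2. Bla FRET substrate 2 hr RT, then CellTiter-Glo 30 min RT, luminescence.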

Assay [19] can be described thus: qHTS assay to identify small molecule agonists of the progesterone receptor (PR) signaling pathway - cell viability counter screen (AID 1346799; calls by dose curve; also: nearly all actives have a fitted effect of over 45% in size; also: potency is read from the fitted curve at half-maximal effect). The gist of the method: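 Viability was scored by ATP luminescence (CellTiter-Glo, 30 min, room temperature) in the same wells used for the reporter readout, after 16 hr compound exposure of PR-UAS-bla HEK293T cells.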

In assay [20] the target is Progesterone receptor (Homo sapiens) (UniProt P06401). Description: qHTS assay to identify small molecule antagonists of the progesterone receptor (PR) signaling pathway (AID 1346795; active = well fitted inhibition curve with a large enough effect in the signal ratio in the repeat runs, not every such curve was filed as active; the % refers to the signal ratio; also: potency is read from the fitted curve at half-maximal effect). The essentials:
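After 6 hr plating at 37C in 2% stripped-serum medium, PR-UAS-bla HEK293T cells got compounds, then 1 nM R5020. Sixteen hours later, LiveBLAzer substrate was applied for 2 hr at room temperature and fluorescence was recorded.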

The structures appear in SMILES notation. A number with no mark means an inactive call. Results filed as inconclusive are left out. Active and inactive are the calls of the source. Unless noted, calls follow the shape of the dose curve; as a rule, active = well fitted curve in the direction sought with a large enough effect in the repeat runs; inconclusive = weak or mixed curves; inactive = no such curve, though single readings can be large; an effect the other way counts as inactive or inconclusive.

Chain of Estrogen receptor (Homo sapiens) (P03372 whole entry, looked up): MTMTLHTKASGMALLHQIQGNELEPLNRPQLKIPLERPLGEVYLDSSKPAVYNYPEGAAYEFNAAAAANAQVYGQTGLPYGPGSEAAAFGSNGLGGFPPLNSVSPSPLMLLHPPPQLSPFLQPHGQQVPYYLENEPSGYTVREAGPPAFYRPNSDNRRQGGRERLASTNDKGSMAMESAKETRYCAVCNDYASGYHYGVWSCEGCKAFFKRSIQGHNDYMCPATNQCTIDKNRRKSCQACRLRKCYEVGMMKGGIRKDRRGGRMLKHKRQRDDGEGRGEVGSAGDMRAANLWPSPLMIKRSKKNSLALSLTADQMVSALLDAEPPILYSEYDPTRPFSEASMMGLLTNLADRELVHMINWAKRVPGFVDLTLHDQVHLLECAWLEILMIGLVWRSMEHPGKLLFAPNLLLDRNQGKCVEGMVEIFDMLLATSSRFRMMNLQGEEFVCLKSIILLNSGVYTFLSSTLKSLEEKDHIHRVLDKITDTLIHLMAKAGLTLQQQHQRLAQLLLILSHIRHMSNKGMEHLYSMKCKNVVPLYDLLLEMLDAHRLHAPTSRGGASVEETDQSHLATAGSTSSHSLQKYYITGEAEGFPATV
Chain of Estrogen receptor beta (Homo sapiens) (Q92731 whole entry, looked up): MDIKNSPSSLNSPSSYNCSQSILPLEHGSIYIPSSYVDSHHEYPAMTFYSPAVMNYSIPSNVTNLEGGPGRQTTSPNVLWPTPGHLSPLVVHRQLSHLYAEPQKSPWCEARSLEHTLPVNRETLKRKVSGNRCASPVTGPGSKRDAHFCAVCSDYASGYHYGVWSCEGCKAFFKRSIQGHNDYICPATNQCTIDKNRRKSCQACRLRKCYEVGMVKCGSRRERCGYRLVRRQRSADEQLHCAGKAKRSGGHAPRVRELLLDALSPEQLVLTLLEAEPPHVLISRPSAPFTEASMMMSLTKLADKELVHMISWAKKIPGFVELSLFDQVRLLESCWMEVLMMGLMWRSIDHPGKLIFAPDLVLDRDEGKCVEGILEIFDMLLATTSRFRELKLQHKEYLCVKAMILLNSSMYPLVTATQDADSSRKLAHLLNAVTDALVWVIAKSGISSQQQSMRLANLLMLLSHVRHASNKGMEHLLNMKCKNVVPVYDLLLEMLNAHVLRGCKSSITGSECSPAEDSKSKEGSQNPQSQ
Chain of Androgen receptor (Homo sapiens) (P10275 whole entry, looked up): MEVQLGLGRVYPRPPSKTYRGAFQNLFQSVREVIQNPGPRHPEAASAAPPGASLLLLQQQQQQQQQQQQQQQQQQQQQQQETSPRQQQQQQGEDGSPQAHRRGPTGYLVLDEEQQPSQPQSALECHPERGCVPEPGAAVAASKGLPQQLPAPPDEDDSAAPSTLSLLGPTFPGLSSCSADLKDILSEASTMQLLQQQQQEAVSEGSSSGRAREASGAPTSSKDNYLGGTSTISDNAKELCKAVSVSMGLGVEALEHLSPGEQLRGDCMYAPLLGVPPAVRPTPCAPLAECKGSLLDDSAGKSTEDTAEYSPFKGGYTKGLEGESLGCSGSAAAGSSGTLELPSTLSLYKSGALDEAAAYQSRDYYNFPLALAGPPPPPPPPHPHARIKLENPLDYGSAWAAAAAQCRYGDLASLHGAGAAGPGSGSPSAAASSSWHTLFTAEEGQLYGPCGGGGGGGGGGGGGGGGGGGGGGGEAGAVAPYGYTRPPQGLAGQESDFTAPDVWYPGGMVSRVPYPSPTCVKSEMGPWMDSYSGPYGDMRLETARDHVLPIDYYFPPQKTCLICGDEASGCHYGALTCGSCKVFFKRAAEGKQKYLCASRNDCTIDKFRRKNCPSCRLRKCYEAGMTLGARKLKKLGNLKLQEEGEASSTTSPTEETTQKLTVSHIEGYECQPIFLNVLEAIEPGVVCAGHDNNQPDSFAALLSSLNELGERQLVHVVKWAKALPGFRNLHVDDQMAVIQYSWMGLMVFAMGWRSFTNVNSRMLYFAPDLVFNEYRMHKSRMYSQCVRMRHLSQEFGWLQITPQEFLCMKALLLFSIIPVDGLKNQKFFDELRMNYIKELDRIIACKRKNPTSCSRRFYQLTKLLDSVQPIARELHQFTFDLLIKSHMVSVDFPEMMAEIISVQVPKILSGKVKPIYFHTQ
Chain of Progesterone receptor (Homo sapiens) (P06401 whole entry, looked up): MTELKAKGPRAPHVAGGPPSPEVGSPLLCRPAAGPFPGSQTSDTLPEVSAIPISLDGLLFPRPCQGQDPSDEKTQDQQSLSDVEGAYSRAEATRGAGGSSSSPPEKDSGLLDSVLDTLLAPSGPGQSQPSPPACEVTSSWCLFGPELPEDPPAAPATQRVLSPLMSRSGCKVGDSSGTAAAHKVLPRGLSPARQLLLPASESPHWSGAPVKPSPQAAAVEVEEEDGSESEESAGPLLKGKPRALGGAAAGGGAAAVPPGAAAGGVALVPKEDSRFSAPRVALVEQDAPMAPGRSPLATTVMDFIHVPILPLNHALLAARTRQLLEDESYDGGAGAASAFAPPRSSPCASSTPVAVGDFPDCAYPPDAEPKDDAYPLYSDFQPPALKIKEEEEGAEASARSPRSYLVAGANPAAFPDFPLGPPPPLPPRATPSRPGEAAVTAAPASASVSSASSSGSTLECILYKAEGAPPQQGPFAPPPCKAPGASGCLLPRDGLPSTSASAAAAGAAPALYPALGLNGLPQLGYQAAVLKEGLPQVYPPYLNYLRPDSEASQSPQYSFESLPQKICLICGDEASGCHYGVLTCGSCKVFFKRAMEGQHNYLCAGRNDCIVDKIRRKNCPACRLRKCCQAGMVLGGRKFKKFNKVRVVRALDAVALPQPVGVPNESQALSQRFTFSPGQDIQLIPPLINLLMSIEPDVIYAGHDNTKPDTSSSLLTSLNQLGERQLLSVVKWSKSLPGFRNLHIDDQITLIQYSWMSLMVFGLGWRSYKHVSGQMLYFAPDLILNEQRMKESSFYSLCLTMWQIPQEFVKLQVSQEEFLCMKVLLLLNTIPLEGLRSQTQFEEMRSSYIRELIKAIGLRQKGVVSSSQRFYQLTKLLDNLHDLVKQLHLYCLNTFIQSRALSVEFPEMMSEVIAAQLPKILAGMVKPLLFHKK
Chain of Thyrotropin receptor (Homo sapiens) (P16473 whole entry, looked up): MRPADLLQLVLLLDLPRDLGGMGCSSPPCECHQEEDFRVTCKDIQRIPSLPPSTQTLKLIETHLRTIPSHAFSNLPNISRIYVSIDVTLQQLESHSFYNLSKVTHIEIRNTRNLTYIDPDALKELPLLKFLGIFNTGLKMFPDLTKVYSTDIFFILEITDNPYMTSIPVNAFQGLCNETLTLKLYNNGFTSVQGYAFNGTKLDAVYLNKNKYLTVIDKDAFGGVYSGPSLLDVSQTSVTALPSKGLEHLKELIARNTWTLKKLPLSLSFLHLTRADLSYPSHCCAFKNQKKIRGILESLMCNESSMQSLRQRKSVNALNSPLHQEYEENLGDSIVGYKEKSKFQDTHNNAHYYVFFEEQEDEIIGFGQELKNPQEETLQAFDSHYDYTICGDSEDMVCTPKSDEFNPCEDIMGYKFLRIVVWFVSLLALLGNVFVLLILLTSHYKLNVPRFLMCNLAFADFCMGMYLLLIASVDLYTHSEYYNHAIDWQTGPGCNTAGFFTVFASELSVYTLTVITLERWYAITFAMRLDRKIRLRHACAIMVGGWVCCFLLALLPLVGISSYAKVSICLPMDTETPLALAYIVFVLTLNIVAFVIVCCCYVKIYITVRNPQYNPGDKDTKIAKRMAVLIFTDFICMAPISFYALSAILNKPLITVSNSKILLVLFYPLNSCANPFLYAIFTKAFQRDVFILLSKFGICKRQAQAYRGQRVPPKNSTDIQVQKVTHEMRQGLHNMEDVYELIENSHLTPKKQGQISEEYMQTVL
Chain of Thyrotropin-releasing hormone receptor (Homo sapiens) (P34981 whole entry, looked up): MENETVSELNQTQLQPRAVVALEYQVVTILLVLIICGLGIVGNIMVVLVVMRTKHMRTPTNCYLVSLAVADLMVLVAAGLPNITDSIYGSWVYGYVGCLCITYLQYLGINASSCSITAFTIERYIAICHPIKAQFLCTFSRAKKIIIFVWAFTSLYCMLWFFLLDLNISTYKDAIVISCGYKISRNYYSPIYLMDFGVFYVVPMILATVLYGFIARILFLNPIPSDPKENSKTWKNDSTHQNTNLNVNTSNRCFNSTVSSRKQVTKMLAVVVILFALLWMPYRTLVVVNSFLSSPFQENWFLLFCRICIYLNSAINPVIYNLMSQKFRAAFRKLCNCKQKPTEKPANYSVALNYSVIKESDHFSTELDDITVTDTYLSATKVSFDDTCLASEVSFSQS

Regarding `CCc1ccc(O)c(C(C)(C)C)c1`, the Potency entry in assay [1], in assay [2], in assay [3], in [5], in [6] and in assay [8] was “inactive” in each case. Further, the Potency entry in [9], in [10], in assay [11], in assay [12], in assay [13] and in [14] was “inactive” in each case. For the same molecule, the molecule was classed as inactive in assay [4] and in assay [7].
In the case of `C=CC/C=C/C/C=C/C/C=C/C`, the Potency result in [2], in assay [15], in [16], in assay [17], in [18] and in assay [3] was “inactive” throughout. In addition, the Potency result in [5], in [6], in [8], in assay [19], in [10] and in assay [11] was “inactive” each time. The Potency result in assay [12], in [13] and in assay [14] was “inactive” each time. The result in assay [4] and in [7] was inactive.
Regarding `CN1CCN(C2Cc3ccccc3Sc3ccc(Cl)cc32)CC1` (stereo not given), the Potency entry in assay [1], in assay [17], in assay [3], in assay [6], in assay [10] and in assay [11] was “inactive” throughout. Besides, the Potency entry in assay [12] and in assay [13] was “inactive” each time. Besides, the Potency in assay [16] is 21.1 µM (active); in assay [18], 18.8 µM (active); in [20] it was 26.6 µM (active); in [8], 29.8 µM (active); in [19], 29.8 µM (active); in assay [14] it was 26.6 µM (active).
`CC(=O)Oc1ccc(C2(c3ccc(OC(C)=O)cc3)Oc3ccccc3NC2=O)cc1`: the Potency entry in assay [1], in assay [18], in assay [3], in [6], in assay [9] and in assay [10] was “inactive” throughout. The Potency entry in assay [11], in [12], in assay [13] and in assay [14] was “inactive” throughout. In addition, the Potency in assay [2] was 1.88 µM (active); in assay [20], 21.1 µM (active). For the same molecule, the call in assay [4] was inactive.
As to `CCN=C1C=CC(=C(c2ccc(N(CC)CC)cc2)c2ccc(N(CC)CC)cc2)c2ccccc21`, the Potency entry in assay [1], in [17], in [3] and in [13] was “inactive” throughout. Besides, the Potency in [15] is 2.16 µM (active); in [16], 27.1 µM (active); in [18], 21.6 µM (active); in assay [6] it was 9.63 µM (active); in [9], 27.4 µM (active); in assay [10], 24.4 µM (active). The Potency in assay [14] was 0.682 µM (active).
`CN1CN(C)CN(C)C1`: the Potency result in assay [1], in [15], in assay [16], in assay [18], in assay [3] and in assay [5] was “inactive” in each case. The Potency entry in assay [6], in assay [20], in assay [8], in [19], in assay [9] and in assay [10] was “inactive” in each case. Besides, the Potency entry in assay [11], in [13] and in assay [14] was “inactive” throughout. For the same molecule, the molecule was classed as inactive in [4] and in assay [7].
As for `CCCCCCOc1ccc(O)cc1`, the Potency entry in assay [1], in assay [15], in assay [17], in assay [3], in assay [5] and in assay [6] was “inactive” throughout. Besides, the Potency result in [8], in assay [19], in assay [9], in assay [10], in assay [11] and in assay [13] was “inactive” in each case. The result in assay [4] was inactive. Further, the Potency in [20] is 13.7 µM (active).

Values taken from PubChem BioAssay (Tox21).
